Data taken from article PMC4336329 (PLoS ONE, 2015).
The campaign covered roughly 310,000 compounds. About 14,000 (4.5%) showed an effect of 50% or more. Effects have a minus sign here. The entries come from a sample that favours strong results as a whole.

target: human ether-à-go-go-related gene (hERG) potassium channel (human, UniProt Q12809); test: primary screen, population patch clamp on CHO cells stably expressing hERG; higher = less effect of the substance
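Note: peak tail current of the secondary pulse compared with the same well before compound.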

Sequence of human ether-à-go-go-related gene (hERG) potassium channel (Q12809 whole entry, looked up): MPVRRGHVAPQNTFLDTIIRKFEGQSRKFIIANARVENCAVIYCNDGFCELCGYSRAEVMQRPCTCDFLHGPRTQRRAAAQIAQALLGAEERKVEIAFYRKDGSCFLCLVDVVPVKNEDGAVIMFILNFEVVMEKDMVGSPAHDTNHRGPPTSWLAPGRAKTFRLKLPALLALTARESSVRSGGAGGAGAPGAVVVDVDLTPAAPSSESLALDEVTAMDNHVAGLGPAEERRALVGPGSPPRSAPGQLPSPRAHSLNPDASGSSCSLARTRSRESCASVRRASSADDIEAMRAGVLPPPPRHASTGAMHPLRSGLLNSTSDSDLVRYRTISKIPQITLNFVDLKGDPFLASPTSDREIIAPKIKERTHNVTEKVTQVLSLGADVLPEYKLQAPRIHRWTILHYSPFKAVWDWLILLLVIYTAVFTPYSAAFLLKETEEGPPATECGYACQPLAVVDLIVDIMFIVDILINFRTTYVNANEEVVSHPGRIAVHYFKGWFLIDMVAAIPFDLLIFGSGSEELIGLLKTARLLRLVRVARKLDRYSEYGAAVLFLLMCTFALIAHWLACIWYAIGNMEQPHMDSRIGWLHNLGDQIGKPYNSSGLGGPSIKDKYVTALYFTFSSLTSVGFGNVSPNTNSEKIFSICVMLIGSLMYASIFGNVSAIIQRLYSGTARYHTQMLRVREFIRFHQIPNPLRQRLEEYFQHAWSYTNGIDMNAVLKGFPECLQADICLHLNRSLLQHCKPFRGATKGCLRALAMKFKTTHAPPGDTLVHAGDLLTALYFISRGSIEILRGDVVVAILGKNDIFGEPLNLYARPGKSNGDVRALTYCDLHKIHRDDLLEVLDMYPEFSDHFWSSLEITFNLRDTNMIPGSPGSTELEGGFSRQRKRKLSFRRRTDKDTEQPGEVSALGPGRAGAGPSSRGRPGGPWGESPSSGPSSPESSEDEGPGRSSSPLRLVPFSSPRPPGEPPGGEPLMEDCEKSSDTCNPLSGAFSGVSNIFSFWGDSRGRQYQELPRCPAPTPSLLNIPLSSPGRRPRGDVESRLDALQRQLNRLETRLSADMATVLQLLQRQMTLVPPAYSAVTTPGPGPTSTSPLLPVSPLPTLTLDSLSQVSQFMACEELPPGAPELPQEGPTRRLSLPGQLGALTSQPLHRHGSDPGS

Point of comparison: `COc1nc(-c2ccc(Cl)cc2Cl)nc2ccccc12`, “hERG current change (%, negative = inhibition) at 10uM” value 6.59%. Against it:
- O=C(Nc1cccc2c1CCCC2)c1ccc(Cl)c([N+](=O)[O-])c1 — lower, 5.81%
- CC(=O)N1CCc2cc(Br)cc(S(=O)(=O)NCCCN3CCC(C)CC3)c21 — lower, -16.8%
- CC(=O)c1sc(NC(=O)CCS(=O)(=O)c2ccccc2)nc1C — higher, 8.51%
- Cc1sc(NC(=O)c2cc(-c3ccc(Cl)cc3)nc3ccccc23)c(C(N)=O)c1C — lower, 5.31%
- NC(=O)/C(=C/c1ccco1)NC(=O)/C=C/c1ccccc1 — lower, -5.56%
- N/C(=N\OC(=O)COc1ccccc1)c1ccc(Cl)cc1 — lower, 2.9%
- CN1CCN(CC(=O)Nc2c(C#N)cnn2-c2ccccc2)CC1 — higher, 12.1%
- CCOC(=O)[C@@H]1[C@H]2COc3cc(OC)ccc3[C@@H]2N2C(=O)N(c3ccc(C(F)(F)F)cc3)C(=O)[C@]12C — higher, 15.1%
- CCc1cc(OCCCCNCc2ccccc2)ccc1Cl.O=C(O)C(=O)O — lower, -25.6%
- O=C(O)C(=O)O.OCCNCCCOc1ccc(Cl)cc1Br — lower, -54.9%
- Cc1ccc(OCCCNCCO)c(Br)c1.O=C(O)C(=O)O — lower, -10.5%
- Cl.OCCCCNCc1ccc(OCc2ccccc2Cl)cc1 — lower, -15.9%
- Clc1ccc(OCCCNCc2ccccc2)c2ccccc12.O=C(O)C(=O)O — lower, -1.92%
- C=CCNCCCOc1ccc(Cl)cc1Br.O=C(O)C(=O)O — lower, -42.6%
- Cl.OCCNCc1ccc(OCc2ccc(Cl)cc2Cl)cc1 — lower, -45.8%
- Clc1ccc(Cl)c(OCCCCNCc2ccccc2)c1.O=C(O)C(=O)O — lower, -71.5%
- Cl.OCCCCNCc1ccc(OCc2ccc(Cl)cc2Cl)cc1 — lower, -51.6%
- Brc1ccccc1OCCNCc1ccccc1.O=C(O)C(=O)O — lower, -29.8%
- Clc1ccc(OCCCNCc2ccccc2)c(Br)c1.O=C(O)C(=O)O — lower, -64.4%
- Clc1cc(Br)ccc1OCCCNCc1ccccc1.O=C(O)C(=O)O — lower, -30.1%
- Cc1cc(C)c(S(=O)(=O)Nc2ccc(OCC(=O)O)cc2)c(C)c1 — higher, 6.93%
- Nc1nnnn1/N=C/c1ccccc1OCc1ccccc1 — higher, 19%
- COCCCN(Cc1cccs1)S(=O)(=O)c1c[nH]c(C(=O)OC)c1 — lower, -8.01%
- Cc1ccc2c(c1)nc(NCCCO)n2C — lower, -3.54%
- Cc1cc(Cl)ccc1OC(C)C(=O)OCC(=O)Nc1ccc2[nH]c(=O)[nH]c2c1 (stereo not drawn) — lower, -3.04%
- CN1CCN(c2nc(-c3ccccc3Cl)nc3ccccc23)CC1 — lower, -73.8%
- CN1CCN(c2nc(-c3ccccc3O)nc3ccccc23)CC1 — higher, 9.47%
- COc1cccc(-c2nc(N3CCN(C)CC3)c3ccccc3n2)c1O — lower, -30.8%
- OCCN1CCN(c2nc(-c3ccccc3O)nc3ccccc23)CC1 — lower, -25.1%
- CN1CCN(c2nc(-c3ccc(Cl)cc3Cl)nc3ccccc23)CC1 — lower, -73.9%
- CN1CCN(c2nc(-c3ccc(Cl)c(Cl)c3)nc3ccccc23)CC1 — higher, 6.63%
- CCN1CCN(c2nc(-c3ccccc3Cl)nc3ccccc23)CC1.Cl — lower, -69.9%
- Oc1ccccc1-c1nc(N2CCN(Cc3ccccc3)CC2)c2ccccc2n1 — higher, 10.5%
- COCCNC(=O)CSc1ccccc1C(=O)NC1CCCc2ccccc21 (stereo not drawn) — lower, 5.31%
- COc1cc(CNC(=O)CCn2nc(C)c3c(C)n(-c4ccccc4)nc3c2=O)cc(OC)c1OC — higher, 12%
- CCOc1cccc(C(=O)Nc2ccc3oc(-c4cccnc4)nc3c2)c1 — lower, -9.4%
- N#Cc1ccc(C(=O)Nc2nc3ccccc3[nH]2)cc1 — higher, 19%
- Cl.O=C(COc1ccc(Cl)cc1)NCCN1CCCC1 — lower, -40%
- COc1cc(Br)cc(CN2CCN(C=O)CC2)c1O — lower, -2.6%
- COc1cc(NC(=O)CN(C)S(=O)(=O)c2ccc(C)cc2)cc(OC)c1 — lower, -19.9%
- CCOC(=O)C1=C(C)NC(=O)/C1=C\N(C)C — higher, 19%
- CCOC(=O)c1ccc(NC(=S)N(CCCN2CCCC(C)C2)Cc2cccs2)cc1 (stereo not drawn) — lower, -76.3%
- COC(CNC(=O)CNC(=S)N(CCCN1CCOCC1)Cc1cccs1)OC — lower, 6.42%
- CCOC(=O)c1ccc(NC(=S)N2CCCC(C)C2)cc1 (stereo not drawn) — lower, -28.4%
- CCOC(=O)c1ccc(NC(=S)N(CCN(C)C)Cc2cccs2)cc1 — lower, -9.16%
- CCOC(=O)c1ccc(NC(=S)N(CCCN2CCN(CC)CC2)Cc2cccs2)cc1 — lower, -69.1%
- CCOC(=O)c1ccc(NC(=S)N(CCCN2CCCC2)Cc2cccs2)cc1 — lower, -67.5%
- CCOC(=O)c1ccc(NC(=S)N(CCCN2CCN(C)CC2)Cc2cccs2)cc1 — lower, -65.4%
- CCOC(=O)c1ccc(NC(=S)N(CCN2CCCCCC2)Cc2cccs2)cc1 — lower, -11.6%
- O=C(N/N=C/C(Br)=C/c1ccccc1)c1ccncc1 — lower, 0.715%
- Cc1ccc(NC(=O)c2ccccc2NC(=O)c2cccs2)cc1 — higher, 20.1%
- Cc1cccc(NS(=O)(=O)c2cc(Cl)ccc2Cl)n1 — higher, 22.2%
- CN1CCN(C2=C(Cl)C(=O)N(c3ccc(Cl)c(Cl)c3)C2=O)CC1 — higher, 14.1%
- COc1cccc(OCCNC(=O)c2cccc(OC)c2)c1 — lower, -1.4%
- Cc1cc(/C(=N/O)C(C)(C)NO)ccc1Cl — lower, 5.73%
- COc1ccc(CNc2ccc(Cl)cc2)cc1Cn1ccnc1 — lower, -20.3%
